From PubChem BioAssay
Calls of active or inactive are those of the source. Unless noted, how the calls were made is not given here.

How the values were obtained:
[1] = tested on: Wnt5a (protein binding on small-molecule microarray); assay: small molecules binding Wnt5a protein – biophysical, small-molecule microarray, 635/667 nm fluorescence, primary screen (AID 1142); conditions: 635 nm fluorescence, higher = more signal;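 further: fluorescence read at 667 nm with signal to noise per printed feature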
[2] = ATP-based viability of Huh7 replicon cells – cell-based, CellTiter-Glo luminescence, basal, 48 h, cytotoxicity control for HCV replication inhibitor project, primary screen (AID 1143); conditions: Huh7 HCV replicon, CellTiter-Glo luminescence, 48 h, higher = more signal, called active from +8 up or from −8 down unless noted;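 further: Huh7 hepatoma cells carrying a hepatitis C replication reporter with no stimulus; test concentration not given here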
[3] = Pseudomonas biofilm growth suppression – PAO1 strain, BacTiter-Glo luminescence, LB-PBS, primary screen (AID 1144); conditions: P. aeruginosa PAO1 biofilm, 12 h, higher = more signal
[4] = basal CRE-LacZ reporter activity in PC12 – cell-based, unstimulated, primary screen (AID 1145); conditions: no forskolin, luminescence, 4.5 h; higher = more signal, called active from +8 up or from −8 down unless noted
[5] = forskolin-driven CRE-LacZ activity in PC12 – cell-based, CRE-LacZ reporter, forskolin-stimulated, primary screen (AID 1146); conditions: luminescence, 4.5 h; higher = more signal, called active from +8 up or from −8 down unless noted;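 further: PC12 cells with 6xCRE LacZ reporter stimulated by forskolin 10 µM; beta-galactosidase reporter signal reflecting CREB driven transcription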
[6] = target: Streptavidin (Streptomyces avidinii) (UniProt P22629); assay: compounds binding control protein streptavidin – biophysical, small-molecule microarray, 635/667 nm fluorescence, artefact control for SMM compound annotation, primary screen (AID 1147); conditions: higher = more signal;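 further: signal reflects streptavidin binding to arrayed compounds as a control protein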
[7] = probe aInhba binding on compound microarray – biochemical, small-molecule microarray, 635/667 nm fluorescence, primary screen (AID 1148); conditions: higher = more signal; small-molecule microarray, probe aInhba, fluorescence unless noted;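 further: score merges 667nm spot fluorescence with signal-to-noise for antibody binding to printed compounds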
Torsin-1A (Homo sapiens) [8] = target: Torsin-1A (Homo sapiens) (UniProt O14656); assay: TOR1A wild-type binding on microarray – cell lysate, small-molecule microarray, lysate, 635/667 nm, primary screen (AID 1149); conditions: COS7 hTOR1A-WT lysate, 635 nm fluorescence, higher = more signal
Torsin-1A (Homo sapiens) [9] = target: Torsin-1A (Homo sapiens) (UniProt O14656); assay: torsin A mutant lysate binding on microarrays – cell lysate, small-molecule microarray, COS7 lysate, 635/667 nm fluorescence, primary screen (AID 1150); conditions: COS7 hTOR1A mutant lysate, 635 nm fluorescence, higher = more signal;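 further: score pools 667 nm emission and signal to noise measuring lysate protein binding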
[10] = tested on: Sonic hedgehog protein (Shh); assay: Sonic hedgehog microarray binding compounds – biochemical, small-molecule microarray, 635/667 nm fluorescence, primary screen (AID 1151); conditions: 635 nm fluorescence, higher = more signal;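 further: Shh protein binding to compounds spotted on small-molecule microarray slides; score combines spot fluorescence intensity with signal-to-noise across triplicate slides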
[11] = optical density shifts of acrAB sulA E. coli – strain DRC41, OD650, 48 h, E. coli filamentation inducer project, primary screen (AID 1152); conditions: higher = more signal, called active from +8 up or from −8 down unless noted;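 further: E. coli MC1000 strain DRC41 lacking acrAB efflux pump and sulA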
[12] = probe aLefty1 binding on compound microarray – biochemical, small-molecule microarray, 635/667 nm fluorescence, primary screen (AID 1153); conditions: higher = more signal; small-molecule microarray, probe aLefty1, fluorescence unless noted;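 further: score merges spot fluorescence with signal-to-noise ratio from the scanned slide images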
[13] = plasmodial surface anion channel blockers, osmotic lysis – cell-based, P. falciparum Indochina, OD700, 1 h, primary screen (AID 1154); conditions: P. falciparum Indochina infected RBC osmotic lysis; higher = more signal, called active from +8 up or from −8 down unless noted
[14] = plasmodial surface anion channel blockers, osmotic lysis – cell-based, P. falciparum Indochina, OD700, 2 h, primary screen (AID 1155);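 further: lysis reports solute entry through the parasite surface anion channel PSAC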; conditions: P. falciparum Indochina infected erythrocytes; higher = more signal, called active from +8 up or from −8 down unless noted
[15] = changes in parasitized red cell lysis, either direction – P. falciparum Indochina, OD700, 3 h, PSAC antagonist project, primary screen (AID 1156); conditions: P. falciparum-infected erythrocytes, osmotic lysis; higher = more signal, called active from +8 up or from −8 down unless noted
[16] = plasmodial surface anion channel blockers, osmotic lysis – cell-based, P. falciparum Indochina, OD700, 18 h, primary screen (AID 1157); conditions: P. falciparum Indochina infected erythrocytes, osmotic lysis OD700, 18 h; higher = more signal, called active from +8 up or from −8 down unless noted
[17] = S6 kinase pathway phospho-S6 level changes – cell-based, A549, cytoblot, luminescence, serum-stimulated, primary screen (AID 1158); conditions: 5 h, higher = more signal;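 further: serum-stimulated A549 lung adenocarcinoma cells; signal is phosphorylated S6 detected by cytoblot immunostaining with HRP secondary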
[18] = target: NADPH oxidase 2 (Homo sapiens) (UniProt P04839); assay: compounds shifting NOX2 Amplex Red fluorescence – cell-based, HEK293-NOX2, PMA-stimulated, NOX inhibitor project, primary screen (AID 1159); conditions: 45 min; higher = more signal, called active from +8 up or from −8 down unless noted; further: test concentration not given here
[19] = target: NADPH oxidase 4 (Homo sapiens) (UniProt Q9NPH5); assay: compounds shifting NOX4 Amplex Red fluorescence – cell-based, HEK293-NOX4, tetracycline-induced, NOX inhibitor project, primary screen (AID 1160); conditions: HEK293-NOX4, Amplex Red H2O2 fluorescence, 45 min; higher = more signal, called active from +8 up or from −8 down unless noted
[20] = target: NADPH oxidase 5 (Homo sapiens) (UniProt Q96PH1); assay: compounds shifting NOX5 Amplex Red fluorescence – cell-based, HEK293-NOX5, NOX inhibitor project, primary screen (AID 1161); conditions: HEK293-NOX5, ionomycin, 45 min, higher = more signal
Chain of NADPH oxidase 5 (Homo sapiens) (Q96PH1 whole entry, looked up): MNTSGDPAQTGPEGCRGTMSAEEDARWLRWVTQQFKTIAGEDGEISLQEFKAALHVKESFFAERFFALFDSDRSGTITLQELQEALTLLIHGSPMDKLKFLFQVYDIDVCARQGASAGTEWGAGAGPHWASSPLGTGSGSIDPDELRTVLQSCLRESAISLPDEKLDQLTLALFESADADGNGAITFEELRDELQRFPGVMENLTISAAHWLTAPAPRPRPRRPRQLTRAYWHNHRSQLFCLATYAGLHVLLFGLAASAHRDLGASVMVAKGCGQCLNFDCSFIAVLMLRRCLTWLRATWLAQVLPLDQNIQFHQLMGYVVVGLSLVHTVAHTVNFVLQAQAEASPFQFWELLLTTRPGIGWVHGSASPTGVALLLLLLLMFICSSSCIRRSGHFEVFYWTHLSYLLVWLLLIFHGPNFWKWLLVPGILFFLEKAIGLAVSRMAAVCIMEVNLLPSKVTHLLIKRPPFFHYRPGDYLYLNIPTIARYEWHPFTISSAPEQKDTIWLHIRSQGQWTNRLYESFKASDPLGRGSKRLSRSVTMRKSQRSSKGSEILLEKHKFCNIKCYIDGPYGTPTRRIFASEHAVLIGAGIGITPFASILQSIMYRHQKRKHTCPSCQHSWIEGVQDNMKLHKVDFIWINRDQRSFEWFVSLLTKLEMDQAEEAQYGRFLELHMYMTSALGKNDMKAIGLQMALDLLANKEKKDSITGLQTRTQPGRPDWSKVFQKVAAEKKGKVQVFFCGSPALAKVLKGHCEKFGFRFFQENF

Chain of NADPH oxidase 2 (Homo sapiens) (P04839 whole entry, looked up): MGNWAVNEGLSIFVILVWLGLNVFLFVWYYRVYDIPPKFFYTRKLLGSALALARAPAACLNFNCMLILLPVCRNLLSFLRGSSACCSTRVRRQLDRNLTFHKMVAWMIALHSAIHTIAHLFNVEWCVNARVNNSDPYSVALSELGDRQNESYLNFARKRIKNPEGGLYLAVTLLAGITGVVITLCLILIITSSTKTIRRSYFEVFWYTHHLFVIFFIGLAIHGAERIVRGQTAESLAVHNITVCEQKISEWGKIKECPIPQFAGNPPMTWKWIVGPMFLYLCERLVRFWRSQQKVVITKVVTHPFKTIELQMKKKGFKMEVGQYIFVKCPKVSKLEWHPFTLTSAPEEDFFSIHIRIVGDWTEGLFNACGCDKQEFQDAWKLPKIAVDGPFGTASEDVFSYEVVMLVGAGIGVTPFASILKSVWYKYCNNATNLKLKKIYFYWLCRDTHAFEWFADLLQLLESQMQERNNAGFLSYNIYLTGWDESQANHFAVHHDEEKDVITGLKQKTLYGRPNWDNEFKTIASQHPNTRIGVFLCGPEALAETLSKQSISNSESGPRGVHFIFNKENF
Chain of NADPH oxidase 4 (Homo sapiens) (Q9NPH5 whole entry, looked up): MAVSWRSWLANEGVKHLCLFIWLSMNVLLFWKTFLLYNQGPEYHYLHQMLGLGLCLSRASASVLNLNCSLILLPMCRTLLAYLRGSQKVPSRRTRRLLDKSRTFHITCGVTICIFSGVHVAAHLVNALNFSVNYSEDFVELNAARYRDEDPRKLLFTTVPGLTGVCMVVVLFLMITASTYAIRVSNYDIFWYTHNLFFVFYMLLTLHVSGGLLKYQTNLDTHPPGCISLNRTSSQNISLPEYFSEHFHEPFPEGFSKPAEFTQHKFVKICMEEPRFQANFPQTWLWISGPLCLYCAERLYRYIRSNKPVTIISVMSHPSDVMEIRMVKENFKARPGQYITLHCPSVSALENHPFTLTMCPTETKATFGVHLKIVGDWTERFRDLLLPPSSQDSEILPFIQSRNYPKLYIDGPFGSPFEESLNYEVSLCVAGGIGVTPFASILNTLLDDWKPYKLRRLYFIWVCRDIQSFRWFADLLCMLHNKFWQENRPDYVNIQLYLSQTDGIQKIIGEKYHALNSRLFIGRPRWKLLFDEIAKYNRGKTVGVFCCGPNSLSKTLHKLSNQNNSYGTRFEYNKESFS
Chain of Streptavidin (Streptomyces avidinii) (P22629 whole entry, looked up): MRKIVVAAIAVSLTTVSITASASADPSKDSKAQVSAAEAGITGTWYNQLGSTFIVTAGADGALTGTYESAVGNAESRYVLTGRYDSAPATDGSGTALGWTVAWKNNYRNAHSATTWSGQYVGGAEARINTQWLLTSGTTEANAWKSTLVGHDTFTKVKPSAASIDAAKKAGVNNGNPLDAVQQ
Chain of Torsin-1A (Homo sapiens) (O14656 whole entry, looked up): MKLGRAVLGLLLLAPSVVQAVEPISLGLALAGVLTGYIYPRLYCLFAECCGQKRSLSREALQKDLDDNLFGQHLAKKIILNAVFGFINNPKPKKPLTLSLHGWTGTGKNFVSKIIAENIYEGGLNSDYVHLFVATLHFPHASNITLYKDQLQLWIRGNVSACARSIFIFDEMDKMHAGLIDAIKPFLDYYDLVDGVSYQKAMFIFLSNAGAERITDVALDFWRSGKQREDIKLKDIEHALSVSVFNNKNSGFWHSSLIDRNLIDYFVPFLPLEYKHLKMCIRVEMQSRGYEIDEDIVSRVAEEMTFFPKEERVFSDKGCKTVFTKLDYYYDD

Compound | composite z-score [1] | z-score [2] | z-score [3] | z-score [4] | z-score [5] | composite z-score [6] | composite z-score [7] | composite z-score (Torsin-1A (Homo sapiens) [8]) | composite z-score (Torsin-1A (Homo sapiens) [9]) | composite z-score [10] | z-score [11] | composite z-score [12] | z-score [13] | z-score [14] | z-score [15] | z-score [16] | z-score [17] | z-score [18] | z-score [19] | z-score [20]
CCCc1cc2c(n1CCO)C(C)C1CN(C(=O)c3ccccc3)C(C)(C(=O)OC)C21 (stereo not given) | 0.559 | -0.938 (inactive) | 0.251 (inactive) | 1.74 (inactive) | 0.444 (inactive) | 1.04 | 0.414 | 0.726 | 1.02 | -0.898 | -1.14 (inactive) | 0.549 | 2.33 (inactive) | 0.196 (inactive) | 0.101 (inactive) | 0.618 (inactive) | -0.199 | 0.0961 (inactive) | -2.55 (inactive) | -2.35
COC(=O)NCC=Cc1nc(CCC=CC(=O)O[C@H]2CC3CC(=O)O[C@@H](C=CCC(C)C)C[C@@H]4CC[C@H](C)[C@@H](C[C@@H](OC)C[C@H](C2)O3)O4)co1 | -0.335 | -3.73 (inactive) | 0.881 (inactive) | 0.106 (inactive) | -1.96 (inactive) | -0.875 | -0.159 | -0.429 | -0.653 | 0.0788 | -0.0987 (inactive) | -0.213 | 0.465 (inactive) | 0.0987 (inactive) | -0.0546 (inactive) | -0.195 (inactive) | -0.975 | 0.902 (inactive) | 0.594 (inactive) | -0.00689
C=C(CC1(CNP(=O)(c2ccccc2)c2ccccc2)CC1)c1ccccc1 | 0.0774 | -0.649 (inactive) | 0.366 (inactive) | -0.182 (inactive) | -0.418 (inactive) | -0.0187 | 0.102 | -0.27 | 0.449 | -1.31 | -0.822 (inactive) | 0.241 | 1.41 (inactive) | 0.453 (inactive) | 1.07 (inactive) | 0.519 (inactive) | -0.254 | -0.335 (inactive) | -0.4 (inactive) | -2.42
COC(=O)[C@@]1(Cc2ccccc2)[C@H]2c3cc(C(=O)N(C)C)[nH]c3C[C@H]2CN1C(=O)c1ccccc1 | 0.155 | -0.167 (inactive) | -0.0166 (inactive) | -0.368 (inactive) | -0.897 (inactive) | -0.033 | -0.147 | -0.816 | -0.317 | -0.836 | -1.41 (inactive) | 0.802 | 1.11 (inactive) | 0.322 (inactive) | 0.337 (inactive) | 0.766 (inactive) | -0.519 | 0.434 (inactive) | 0.0256 (inactive) | -3.03
COC(=O)[C@H]1[C@H](c2ccccc2)C(=O)[C@]2(O)c3ccccc3O[C@@]12c1ccccc1 | 0.129 | -0.962 (inactive) | -1.45 (inactive) | -0.161 (inactive) | -0.474 (inactive) | 0.287 | -0.101 | 0.202 | 0.163 | 0.615 | -0.474 (inactive) | -0.0523 | -0.446 (inactive) | -0.657 (inactive) | 0.126 (inactive) | -0.564 (inactive) | 1.55 | -0.181 (inactive) | -1.55 (inactive) | -0.324
O=P(c1ccccc1)(c1ccccc1)N1CC2(CC2)CC(O)(c2ccccc2)C1 (stereo not given) | 0.323 | -1.55 (inactive) | 0.525 (inactive) | 0.204 (inactive) | -0.927 (inactive) | 0.386 | 0.309 | -0.316 | -0.276 | -1.05 | -1.16 (inactive) | 0.276 | 0.492 (inactive) | 0.585 (inactive) | 0.483 (inactive) | 0.741 (inactive) | 0.0869 | -0.356 (inactive) | -0.976 (inactive) | -2.94
C=C(CC1(C(C)NP(=O)(c2ccccc2)c2ccccc2)CC1)c1ccccc1 (stereo not given) | 0.41 | -2.48 (inactive) | -0.917 (inactive) | 0.0109 (inactive) | 1.49 (inactive) | 0.416 | 0.122 | -1.03 | 0.0087 | 0.0881 | -1.67 (inactive) | 0.603 | 2.42 (inactive) | 0.809 (inactive) | 0.512 (inactive) | 1.03 (inactive) | 0.984 | -0.412 (inactive) | -3.69 (inactive) | -3.82
CN1CCC(c2ccc(CO)cc2)=CC1c1cccs1 (stereo not given) | -0.113 | -1.33 (inactive) | 0.196 (inactive) | 2.8 (inactive) | 0.158 (inactive) | -0.511 | -0.154 | 0.175 | 0.367 | 1.7 | -0.0115 (inactive) | -0.0111 | 5.23 (inactive) | 0.366 (inactive) | 0.377 (inactive) | 0.528 (inactive) | -0.594 | -0.822 (inactive) | -1.01 (inactive) | -1.21
